A selection: hits, their analogues and other compounds. The true share with any hit is near 4.1%.
Jurkat NFkB inh: inhibitors of induced NF-kB luciferase reporter, primary screen, TCR NF-kB activation inhibitor project, cell-based, luminescence, uHTS. AID 435003, 2010. hit rate 0.53% among 330,000. Jurkat, PMA/ionomycin-induced NF-kB luciferase reporter. inhibition, % at 4 µM; in the data active = inhibition above about 50%
KLF5 inh: KLF5 expression inhibitors, primary screen, DLD-1 cells, luminescence | hit rate 0.23% among 290,000 | AID 1700, 2009 | inhibition, % at 5 µM | DLD-1 KLF5 promoter-luciferase reporter;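 active = inhibition above a per-plate limit of that plate's mean compound inhibition plus 3 SD, cut at about 60% in these data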;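 note: 0% = DMSO wells and 100% = LY294002 at 200 µM; higher means less KLF5 promoter-driven luciferase light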
697 NFkB inh: inhibitors of PMA/ionomycin-induced NF-kB reporter, 697 cells, primary screen, B-cell NF-kB inhibitor project, cell-based, luminescence, uHTS | 697 B-cell NF-kB luciferase reporter, 16 h | inhibition, % at 4 µM | hit rate 0.33% among 330,000 | AID 435022, 2010; in the data active = inhibition above about 35%
aSyn 5UTR inh: MLPCN primary screen, SNCA 5' untranslated region | inhibition, % (tested at 7.5 µM) | hit rate 0.82% among 300,000 | AID 1813, 2009 | alpha-synuclein 5'UTR reporter, inhibitor activity; in the data active = inhibition above about 60%;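 note: H4 neuroglioblastoma cells stably carrying SNCA 5'UTR luciferase fusion; 0% = DMSO wells and 100% = positive control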
Gli-Sufu antag: Gli-Sufu pathway antagonists, primary screen, luciferase luminescence, Sufu-KO-LIGHT cells, uHTS; inhibition, % at 5 µM; hit rate 0.74% among 340,000; Sufu-KO-LIGHT fibroblasts, Gli luciferase reporter luminescence;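 active = inhibition above about 55%, limit read from the data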;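 note: 0% = DMSO-treated cells and 100% = wells with medium but no cells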
Mdm2-MdmX inh: inhibitors of human Mdm2-MdmX association, primary screen, cell-based, luminescence, split luciferase, SaOS-2, uHTS; hit rate 3% among 330,000; SaOS-2 split-luciferase Mdm2/MdmX complementation; inhibition, % at 8 µM; Protein Mdm4 (Homo sapiens) + E3 ubiquitin-protein ligase Mdm2 (Homo sapiens), …;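 active = inhibition of at least 50% at 8 µM in the primary screen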
Target sequence (O15151 whole entry, looked up): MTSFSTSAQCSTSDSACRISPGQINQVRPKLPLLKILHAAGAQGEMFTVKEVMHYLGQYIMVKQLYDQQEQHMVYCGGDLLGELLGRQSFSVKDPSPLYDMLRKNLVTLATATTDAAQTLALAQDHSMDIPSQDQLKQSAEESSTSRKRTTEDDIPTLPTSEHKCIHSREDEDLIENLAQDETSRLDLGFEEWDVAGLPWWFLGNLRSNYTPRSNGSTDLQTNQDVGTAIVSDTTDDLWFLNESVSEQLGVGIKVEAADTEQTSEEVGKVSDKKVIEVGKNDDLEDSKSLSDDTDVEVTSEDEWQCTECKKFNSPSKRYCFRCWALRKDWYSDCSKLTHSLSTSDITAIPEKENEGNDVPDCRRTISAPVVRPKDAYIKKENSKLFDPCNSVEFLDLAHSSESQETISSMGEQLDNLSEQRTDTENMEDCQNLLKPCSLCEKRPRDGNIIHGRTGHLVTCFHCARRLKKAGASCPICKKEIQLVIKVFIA
Target sequence (Q00987 whole entry, looked up): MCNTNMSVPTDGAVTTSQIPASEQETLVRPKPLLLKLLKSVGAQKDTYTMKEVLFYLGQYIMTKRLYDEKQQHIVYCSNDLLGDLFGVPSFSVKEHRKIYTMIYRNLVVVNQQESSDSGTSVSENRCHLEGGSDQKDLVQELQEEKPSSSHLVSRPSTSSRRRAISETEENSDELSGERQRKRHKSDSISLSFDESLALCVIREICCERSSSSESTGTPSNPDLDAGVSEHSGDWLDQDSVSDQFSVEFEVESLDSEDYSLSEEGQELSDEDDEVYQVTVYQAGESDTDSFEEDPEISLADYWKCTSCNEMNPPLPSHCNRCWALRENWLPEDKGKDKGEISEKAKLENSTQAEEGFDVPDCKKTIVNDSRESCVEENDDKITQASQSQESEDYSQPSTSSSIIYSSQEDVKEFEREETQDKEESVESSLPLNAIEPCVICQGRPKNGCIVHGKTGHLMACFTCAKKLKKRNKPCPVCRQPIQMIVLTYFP
Jurkat NFkB conf: PMA/ionomycin-induced NF-kB reporter inhibitors, Jurkat retest, confirmation, T-cell NF-kB inhibitor project, cell-based, luminescence, single concentration; shares compounds with Jurkat NFkB inh; Jurkat NF-kB luciferase, 16 h; inhibition, % at 4 µM; hit rate 27% among 2,700; AID 435020, 2010;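 active = inhibition reaching about 45% at 4 µM in either replicate, limit read from the data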;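 note: plate controls were PMA/ionomycin stimulated DMSO wells for no effect and unstimulated DMSO wells for full effect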
697 NFkB conf: PMA/ionomycin-induced NF-kB reporter inhibitors, 697 retest, confirmation, B-cell NF-kB inhibitor project, cell-based, luminescence, single concentration; shares compounds with 697 NFkB inh; 697 B-cell NF-kB luciferase, 16 h; inhibition, % at 4 µM; hit rate 35% among 2,000; AID 449746, 2010; in the data active = inhibition mostly above about 28%, no sharp cut-off; inactive = mostly below about 22%
Mdm2-MdmX conf: Mdm2-MdmX complex disruptors, retested hits, confirmation, luminescence, single concentration; hit rate 55% among 10,000; shares compounds with Mdm2-MdmX inh; Mdm2-MdmX binding, luminescent assay; inhibition, % at 8 µM; in the data active = inhibition above about 40%
FLuc counter: full-length luciferase signal inhibition, confirmation, counter-screen for Mdm2/MdmX interaction inhibitor project, cell-based, single concentration, SaOS-2; shares compounds with Mdm2-MdmX inh; SaOS-2 full-length luciferase counterscreen, luminescence; inhibition, % at 8 µM; hit rate 77% among 6,200; AID 504607, 2011;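 active = mean inhibition at 8 µM reaching about 37%, which flags the compound as non-specific, limit read from the data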;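 note: p53-null SaOS-2 cells with luciferase driven by a doxycycline-inducible promoter; compound on cells about two nights before reading with doxycycline added after day one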
The depositor's hits bear a star; ? = inconclusive; · = no result given.

SMILES	Jurkat NFkB inh	KLF5 inh	697 NFkB inh	aSyn 5UTR inh	Gli-Sufu antag	Mdm2-MdmX inh	Jurkat NFkB conf	Mdm2-MdmX conf	FLuc counter	others
COc1ccc(OC)c(CC(NC(C)=O)C(=O)NC2CCN(c3nc(OC)nc(OC)n3)CC2)c1 (stereo not given)	-4	-11	-3	-7	-6	5	·	·	·
COc1ccc(C(C)=O)cc1CSc1nnc(-c2ccncc2)n1C	2	-24	12	11	-18	-10	·	·	·
COc1ccc(Br)cc1S(=O)(=O)N(CC(=O)N1CCN(C)CC1)c1ccccc1	4	-18	12	10	-18	15	·	·	·
Cc1ccc(Cl)cc1NC(=O)COC(=O)c1ccccc1O	11	-10	1	5	6	24	·	·	·
Clc1cccc(Cl)c1/C=N/Nc1c(Cl)cncc1Cl	73*	9	-35	-30	-16	65*	49	64*	22
CN(Cc1ccccc1)C1=CC(=[N+]2CCCCC2)CC(C)(C)C1	69*	20	12	-20	85*	72*	66*	67*	39*
O=C(NCCCN1CCCCC1)c1ccc2c(c1)NC(=O)c1ccccc1S2	1	1	2	-5	-5	18	·	·	·
Cc1ccc(NC(=O)c2nc[nH]c2C(=O)NCCCCNC(=O)c2[nH]cnc2C(=O)Nc2ccc(C)cc2)cc1	50*	·	25	·	4	80*	17	21	·
Cc1cccc(N2CCN(C(=O)c3cc(S(=O)(=O)N4CCCC4)cn3C)CC2)c1C	61*	43	-47	35	17	55*	20	58*	49*
O=C(Nc1ccc2nc3n(c(=O)c2c1)CCCC3)c1ccccc1F	-39	-54	5	-67	-24	0	·	·	·
COc1cccc(-c2sc3ccc(OC)cc3c2C#CC2(O)CCCCC2)c1	-21	·	-4	·	-5	21	·	·	·
O=C1C=CCC(/C=C/c2ccccc2)O1 (stereo not given)	100*	-24	-165	-104	22	61*	96*	48*	12
CC(=O)Nc1ccc(S(=O)(=O)NCc2ccccn2)cc1	17	-10	-16	3	0	-5	·	·	·
C(=N\Nc1nc(Nc2ccccc2)nc(N2CCOCC2)n1)/c1c[nH]c2ccccc12	82*	-34	60*	4	36	52*	-3	34	·	697 NFkB conf=49*
COc1cc(C2C3=C(Nc4ncnn42)c2ccccc2CC3)cc(OC)c1OC (stereo not given)	75*	78*	4	83*	36	66*	61*	67*	131*
CCCc1cc(=O)[nH]c(SCC(=O)Nc2cc(S(=O)(=O)N3CCCCC3)ccc2C)n1	7	·	12	·	6	7	·	·	·
N/C(=N\OC(=O)c1ccc(Cl)cc1Cl)c1ccccc1	-195	-40	-292	15	-55	-35	-70	·	·	697 NFkB conf=-436
CN1/C(=C/C(=O)c2nc(S(C)(=O)=O)ncc2Cl)C(C)(C)c2ccccc21	57*	-30	9	?	20	100*	26	100*	52*
CCOC(=O)c1c(NC(=O)N/N=C/c2ccc(O)c(OC)c2)sc(C(C)=O)c1C	58*	-5	-198	-2	·	68*	33	24	·

Bioassay records deposited in PubChem by several laboratories.
